In the library only some 5.4% were active in any assay of this set; here they are far more common.
ALOX12 inhib: inhibitors of human 12-lipoxygenase (ALOX12); AID 1452; Potency, µM (highest dose often 57.1 µM), without a hit: at the top dose activity change, negative = inhibition, usual class: inhibitors; 0.12% of 150,000 active; purified 12-hLO, xylenol orange hydroperoxide absorbance; P18054; further: potency means the concentration at half of the fitted maximal effect; nearly all actives have a fitted effect of over 55% in size
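Hydroperoxide formation by human 12-lipoxygenase from 40 uM arachidonic acid was followed colorimetrically via ferric-xylenol orange complex, using the 573/405 nm absorbance ratio. Enzyme concentration was 150 nM, with 30 min reaction at room temperature.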
PNC inhibitor: inhibitors of perinucleolar compartment assembly | PC3M PTB-GFP, PNC prevalence imaging, 16 h; hits give low values | activity change (PNC), negative = inhibition, % at 10 µM | 3.1% of 140,000 active;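 active means readout at or below -70, meaning at least 70% loss of cells showing the perinucleolar compartment, a nuclear body marking cancer cells; inconclusive means readout between -30 and a set limit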;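 further: plate controls were DMSO wells for no effect and camptothecin positive control wells for full effect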
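Read-out is percentage of cells bearing a perinucleolar compartment, from automated 20x imaging of fixed, Hoechst-stained PC3M PTB-GFP cells. Cells were seeded 4 h, then exposed 16 h to compound (23 nl of library stock) in duplicate plates.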
IMPase Li cell: IMPase inhibition in cells with lithium potentiation. CHO-M1 cells, IP1 TR-FRET (IP-One), carbachol + lithium. Potency, µM (doses to about 59.4 µM), for inactives: at the highest dose activity, negative = IMPase inhibition, actives largely listed as inhibitors. 0.35% of 210,000 active. AID 1457;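 further: IP1 builds up when IMPase is blocked and the TR-FRET signal falls; potency means the concentration at half of the fitted maximal effect; plate controls were basal vehicle for no effect and high inhibitor control for full effect; nearly all actives have a fitted effect of over 50% in size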
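CHO-M1, 2000 cells/well, 16–30 h culture; cpd + low Li+, 30 min 37C; lysis with d2-IP1/Eu-anti-IP1 Ab, 10 min RT; TR-FRET 665/620 ratio and 620 channel; AC50 via Hill.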
HPGD inh: HPGD (human) dehydrogenase inhibition. purified HPGD, NADH fluorescence kinetic, PGE2 substrate. P15428. 4.3% of 150,000 active. Potency, µM, for inactives: at the top dose activity change, negative = inhibition, most hits filed as inhibitors; active means well fitted inhibition curve with a large enough effect, not every such curve was filed as active; inconclusive means small, poorly fitted or top-dose-only effect, or another doubt; inactive means no such curve, though single readings can be large or run the other way; further: potency means the concentration at half of the fitted maximal effect
Target sequence (P15428 whole entry, looked up): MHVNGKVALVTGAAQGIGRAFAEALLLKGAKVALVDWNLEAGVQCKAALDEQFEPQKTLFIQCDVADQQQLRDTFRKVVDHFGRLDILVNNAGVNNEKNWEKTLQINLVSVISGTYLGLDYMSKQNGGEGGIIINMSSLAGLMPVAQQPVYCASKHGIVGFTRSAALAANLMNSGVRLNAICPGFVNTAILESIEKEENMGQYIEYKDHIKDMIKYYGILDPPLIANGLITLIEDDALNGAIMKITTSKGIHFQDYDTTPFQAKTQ
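NADH formation kinetics: reaction with 30 uM PGE2 and 1 mM NAD+ (final), 20 nM enzyme, Tris-HCl pH 8 with Tween 20, after 15 min compound preincubation at room temperature. Fluorescence change, last versus first of five reads.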
ALOX15B inhib: inhibitors of human 15-lipoxygenase 2 (ALOX15B); purified 15hLO-2, xylenol orange hydroperoxide absorbance; Potency, µM (doses to about 57.1 µM), for inactives: at the highest dose activity change, negative = inhibition, most hits filed as inhibitors; AID 881; 0.56% of 110,000 active; O15296; further: potency means the concentration at half of the fitted maximal effect; nearly all actives have a fitted effect of over 60% in size
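Purified human 15hLO-2 (50 nM) preincubated 15 min with compound, then 45 uM arachidonic acid for 90 min at RT in 25 mM Hepes pH 7.5, 0.01% Triton X-100. Hydroperoxide detected by Fe-xylenol orange; 573/405 nm absorbance ratio.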
IMPase cell inh: IMPase inhibition in cells. P97697. CHO-M1 cells, IP1 accumulation, HTRF TR-FRET ratio. inhibition (IP1 accumulation), % at 46.1 µM. 120,000 tested, under 10 active. AID 901; active means well fitted curve in the direction sought with a large enough effect in the signal ratio, not every such curve was filed as active; inconclusive means small, poorly fitted or top-dose-only effect, or a change in a side signal; inactive means no such curve, though single readings can be large or run the other way; the % refers to the signal ratio;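 further: cells stimulated with carbachol in lithium chloride buffer; plate controls were DMSO basal wells for no effect and reference inhibitor wells for full effect; higher means more IMPase inhibition seen as more IP1 and lower FRET ratio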
Target sequence (P97697 whole entry, looked up): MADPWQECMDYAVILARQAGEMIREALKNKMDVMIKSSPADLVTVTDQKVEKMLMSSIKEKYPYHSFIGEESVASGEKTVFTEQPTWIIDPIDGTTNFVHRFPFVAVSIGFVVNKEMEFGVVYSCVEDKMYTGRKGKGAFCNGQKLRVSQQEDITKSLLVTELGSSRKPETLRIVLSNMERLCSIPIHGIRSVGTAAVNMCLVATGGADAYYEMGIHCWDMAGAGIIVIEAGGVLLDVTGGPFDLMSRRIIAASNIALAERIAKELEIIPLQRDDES
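Elevated IP1 in lysates lowers TR-FRET signal (665/620 ratio and 620 channel reported). Cells were CHO-M1, given carbachol (50 uM as added) plus 50mM LiCl, pH 7.4, 30 min, 37C; compounds titrated up to 46 uM; AC50 by Hill equation.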
Starred values were filed as active, the others as inactive; u = inconclusive; x = not tested or not shown; [ ] = another dose, or the depositor's remark. Unless noted, the call rests on the fitted dose curve; in most records, active means well fitted curve in the direction sought with a large enough effect; inconclusive means small, poorly fitted or top-dose-only effect, or another doubt; inactive means no such curve, though single readings can be large; an effect the other way counts as inactive or inconclusive. Unless noted, on the % scale 0 is the no-effect control and ±100 the full control effect.

SMILES	ALOX12 inhib	PNC inhibitor	IMPase Li cell	HPGD inh	ALOX15B inhib	IMPase cell inh
O=C(CSc1ncn[nH]1)c1ccccc1	-17%	26	11%[38.3 µM]	22µM*	-7%	-6
Cc1ccccc1NC(=S)NCc1cccs1	-1%	u	23%[38.3 µM]	-20%	-9%	2
CCc1nnc(NS(=O)(=O)c2ccc(N=Cc3c(C)[nH]n(-c4ccc(Cl)cc4)c3=O)cc2)s1	-2%	0	21%	u	x	x
CS(=O)(=O)Nc1cccc(-c2ccc3ncnc(N4CCNCC4)c3c2)c1	x	x	15%	x	-9%	x
CO[C@H]1[C@H](O[C@H]2O[C@@H](C)[C@@H](O[C@@H]3C[C@](C)(O)[C@H](O)[C@H](C)O3)[C@@H](N(C)C)[C@@H]2O)[C@@H](CC=O)C[C@@H](C)[C@@H](O[C@H]2CC[C@H](N(C)C)[C@H](C)O2)/C=C\C=C/C[C@@H](C)OC(=O)C[C@H]1O	0%[25.6 µM]	x	10%	-3%	4%[25.6 µM]	-1[20.6 µM]
Cc1cc(C(=O)OCC(=O)c2ccc3c(c2)OCCO3)c(C)o1	-6%	u	7%[38.3 µM]	20µM*	2%	-1
O=C(O)CC(C(=O)O)N1C(=O)/C(=C/c2ccc(-c3nc4ccccc4s3)o2)SC1=S (stereo not given)	-9%	u	6%	25µM*	-18%	9
O=C(Nc1ccc(N2CCOCC2)c(Cl)c1)c1ccccc1Cl	x	x	11%	x	x	x
Cc1n[nH]c(=S)n1/N=C/c1ccccc1OCc1ccc(Cl)cc1	-17%	u	-1%[38.3 µM]	10µM*	-19%	11
CN(C)c1nc(N)nc(CSc2n[nH]c(-c3ccccc3)n2)n1	-2%	-29	13%[38.3 µM]	4µM*	-4%	9
O=C(N/N=C/c1cc(Cl)ccc1O)C(=O)Nc1ccccc1OC(F)(F)C(F)F	-6%	-90*	-17%	-19%	x	x
Cc1ccc(OCCN2C(=O)c3ccccc3C2=O)c([N+](=O)[O-])c1	-1%	-14	15%	-22%	x	x
COc1cccc(-c2cc(C(=O)Nc3nc4ccccc4s3)c3ccccc3n2)c1	u	-115*	-24%[38.3 µM]	u	5%	0
COc1ccccc1CNc1ncnc2ccc(-c3ccc(N(C)C)cc3)cc12	-20%	x	-5%	u	61%	x
CCC(C)NC(=O)c1cnn2c(C)c3c(nc12)CCCC3 (stereo not given)	7%	55	-2%[38.3 µM]	u	-1%	-1
Cc1c(C(=O)O)oc2ccc(S(=O)(=O)N3CCC(C)CC3)cc12	0%	4	20%[38.3 µM]	11µM*	-5%	4
Oc1cc2c(cc1O)[C@H](c1ccccc1)CNCC2	-11%	x	19%	28µM*	u	1
COc1nccnc1NS(=O)(=O)c1ccc(N=Cc2c(C)[nH]n(-c3ccc(Cl)cc3)c2=O)cc1	-1%	-15	7%	u	x	x
Cc1ccc(C2CC2c2n[nH]c(=S)n2-c2ccc(C)cc2)cc1 (stereo not given)	-13%	-27	15%[38.3 µM]	u	u	4
S=c1[nH]nc(-c2ccc3ccccc3n2)n1Cc1ccccc1	1%	24	-3%	11µM*	x	x
O=C(Nc1nncs1)c1c(F)c(F)c(F)c(F)c1F	-1%	u	7%[38.3 µM]	22µM*	5%	3
Clc1ccc(CSC2=NCCN2)cc1Cl	-3%[11.4 µM]	x	-2%	-13%	9%[11.4 µM]	x
COc1ccc(-n2nc(C(=O)NCc3ccco3)c3c4ccccc4n(C)c3c2=O)cc1	3%	-13	u	u	x	x
COc1ccc(-c2nc3c4ccccc4[nH]c(=O)n3n2)cc1	-10%	1	-1%[38.3 µM]	-29%	7%	7
Cc1nc(N2CCOCC2)c2nc(-c3ccccc3)n(CCCN3CCCCC3C)c2n1 (stereo not given)	2%	x	3%	u	2%	x
SMILES	ALOX12 inhib	PNC inhibitor	IMPase Li cell	HPGD inh	ALOX15B inhib	IMPase cell inh
Cc1cccc(OCCn2c(=S)[nH]c3ccccc32)c1	28µM*	u	16%	2µM*	x	-5
CCCCCCCC/C=C\CCCCCCCC(=O)N(CCO)CCO	0%	x	-9%	-8%	2%	x
O=c1c(C(c2ccc(O)cc2)c2c(O)nc3n(c2=O)CCCS3)c(O)nc2n1CCCS2	-15%	-7	-14%[38.3 µM]	u	-1%	-7
Cc1cc(=O)[nH]c(SCCOc2ccc(OC(C)C)cc2)n1	-2%	36	55%[38.3 µM]	18µM*	-8%	4
O=C(SCc1cccc2ccccc12)c1ccc(Cl)cc1	-2%[11.4 µM]	x	-1%	-8%	1%[11.4 µM]	x
O=C(c1ccccc1)N1CCC(c2nc3c(nnn3Cc3ccco3)c(=O)[nH]2)CC1	5%	-2	4%[38.3 µM]	14µM*	-3%	2
Cn1c(/C(C#N)=N/O)nc2ccccc21	-2%	19	6%	-5%	x	5
O=C(NC(=S)NCC1CCCO1)c1ccc(Cl)cc1Cl (stereo not given)	-6%	u	2%	-5%	x	x
COc1ccc(S(=O)(=O)NCCSCc2ccccc2C)cc1Br	-13%	6	1%[38.3 µM]	28µM*	u	1
CC(C)C1NC2(C(=O)c3ccccc3C2=O)C2C(=O)N(c3ccc(F)cc3)C(=O)C12 (stereo not given)	-5%	29	-18%[38.3 µM]	32µM*	-24%	-4
Cc1ccc(NC(=O)CCNS(=O)(=O)c2ccc3c(c2)oc(=O)n3C)c(C)c1	-7%	-12	-4%[38.3 µM]	-1%	-4%	3
Nc1cc(C(=O)O)ccc1N1CCCCC1	2%	-100*	1%	-26%	x	8
COCCNC(=O)CCCCCN1C(=O)CCC1=O	-1%	-16	-3%	16µM*	-4%	-3
CCN(CC)c1ccc(/C=C2\C(=O)c3ccc(C(=O)O)cc3C2=O)cc1	-3%	u	28%	2.8µM*	x	x
O=C(O)CNC(=O)c1ccccc1O	0%[11.4 µM]	x	-6%	u	-4%[11.4 µM]	x
CC1CCN(C(=O)c2cc(-c3ccc(Cl)c(Cl)c3)on2)CC1	4%	216	9%	14µM*	x	-4
Cc1cccc(Cl)c1NC[C@H](O)CN1CCN(C)CC1	4%[11.4 µM]	x	1%	-4%	-3%[11.4 µM]	x
Cc1ccc(-c2nn(CC(=O)Nc3cccc(C(F)(F)F)c3)c(=O)c3ccccc23)cc1	x	x	x	x	x	1
O=C(O)/C(=C\c1ccccc1)Cc1ccccc1	-3%[11.4 µM]	x	0%	-5%	1%[11.4 µM]	x
CCCCc1nc2c(c3c1C[C@H](C)OC3)CN(C(=O)COC)CC2	1%[11.4 µM]	x	9%	-10%	x	x
CN(C)/C=C1\C(=O)N(c2ccc(Cl)cc2)CS1(=O)=O	-6%	u	-8%[38.3 µM]	16µM*	0%	10
CN1CCC(CNC(=O)c2ccc(Cc3nc4ccccc4[nH]3)cc2)CC1	0%	x	x	-7%	x	x

High-throughput results from PubChem.
